# Bioassay records as filed in PubChem.
# Most compounds without a hit are left out; they make up all but 1.6% or so of the library.
# KCNQ2 enhance: potentiators of rat KCNQ2 potassium channel | B-score at 10 µM | 310,000 tested, 0.54% active | CHO-K1 KCNQ2, FluxOR thallium flux fluorescence; active compounds read high | AID 2239;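 active = fluorescence ratio B-score at least 3 SD of library B-scores, with initial fluorescence B-score within 3 of them, cut at about 5.3 in these data; same plate scores as AID 2156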;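 also: B-score of peak minus minimum over baseline fluorescence ratio after K+ and Tl+ stimulus; positive B-score means potentiation of KCNQ2 with more thallium influx and brighter signal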
# KCNQ2 inh: blocks the rat KCNQ2 potassium channel; 310,000 tested, 1.1% active; CHO-K1 KCNQ2, FluxOR thallium flux, 20 min; active compounds read low; B-score at 10 µM; O88943;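 active = fluorescence ratio B-score at most minus 3 library SDs, with starting brightness B-score within 2 library SDs, cut at about -5.5 in these data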
# Kir21 conf inh: confirmation of mouse Kir2.1 potassium channel inhibitors; Tl flux remaining, % of negative control (active compounds read low), % at 10 µM; 2,300 tested, 41% active; shares compounds with KCNQ2 enhance; Kir2.1-expressing cells, FluxOR thallium flux fluorescence; active compounds read low;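 active = Primary-screen hit whose thallium flux fell at least 3 control SD below untreated wells in both duplicates, with normal baseline fluorescence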
# HEK293 Tl flux: alters thallium flux in parental HEK293 cells, Kir2.1 counter-screen. shares compounds with KCNQ2 enhance. FluxOR thallium flux fluorescence; 0% = unstimulated blank wells. FluxOR signal as % of negative control (100 = no effect), % at 10 µM. 2,300 tested, 19% active. AID 2105;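 active = dye signal at least 3 control SD above or below untreated wells in both duplicates, raw fluorescence within 3, either direction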;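 also: percent is based on the flux ratio of peak minus minimum fluorescence over baseline F0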
# CHO-K1 ctr: alters thallium flux in parental CHO-K1 cells, KCNQ2 counter-screen | shares compounds with KCNQ2 enhance | FluxOR thallium flux fluorescence; zero = vehicle mean+3SD, 100% = vehicle-minus-blank window | activity increase over 3SD of controls, % at 10 µM | 1,200 tested, 43% active;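 active = signal rise of at least 3 SD above the untreated control mean, in both duplicate wells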;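 also: counter screen of KCNQ2 potentiator hits so any rise reflects channel-independent effects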
# KCNQ1 sel pot: tests whether KCNQ2 potentiators also act on human KCNQ1; shares compounds with KCNQ2 enhance; CHO KCNQ1 stable, FluxOR thallium flux fluorescence; beyond 3SD, as % of vehicle-control signal; activation over 3SD threshold, % at 10 µM; 1,200 tested, 28% active;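 active = fluorescence ratio rise of at least 3 SD of vehicle wells above their mean, in both replicate wells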
# KCNQ2 pot confirm: confirmation of rat KCNQ2 potassium channel potentiators | shares compounds with KCNQ2 enhance | CHO-KCNQ2 cells, FluxOR thallium flux fluorescence | potentiation, less the hit threshold, % at 10 µM | 1,200 tested, 68% active;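 active = fluorescence ratio rising 3 SD or more over the vehicle control mean in both replicates, plus primary screen hit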;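 also: peak minus minimum thallium fluorescence divided by baseline after K/Tl stimulus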
# Kir21 spec: tests whether KCNQ2 potentiators also affect mouse Kir2.1; AID 2345; 1,200 tested, 2% active; shares compounds with KCNQ2 enhance; HEK293 Kir2.1, FluxOR thallium flux fluorescence; activity over 3SD threshold, % at 10 µM;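 active = fluorescence ratio rise of at least 3 SD above the vehicle-control mean, seen in both replicates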
# KCNQ2 W236L MoA: potentiates the retigabine-insensitive rat KCNQ2 W236L mutant channel. 940 tested, 10% active. shares compounds with KCNQ2 enhance. CHO KCNQ2-W236L, automated patch clamp current. current increase over 3SD of negative controls (%), active compounds read high, % at 25 µM. AID 2558;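 active = current increase at least 3 SD of the untreated controls above them in both duplicate recordings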
# Target sequence (O88943 whole entry W236L, looked up): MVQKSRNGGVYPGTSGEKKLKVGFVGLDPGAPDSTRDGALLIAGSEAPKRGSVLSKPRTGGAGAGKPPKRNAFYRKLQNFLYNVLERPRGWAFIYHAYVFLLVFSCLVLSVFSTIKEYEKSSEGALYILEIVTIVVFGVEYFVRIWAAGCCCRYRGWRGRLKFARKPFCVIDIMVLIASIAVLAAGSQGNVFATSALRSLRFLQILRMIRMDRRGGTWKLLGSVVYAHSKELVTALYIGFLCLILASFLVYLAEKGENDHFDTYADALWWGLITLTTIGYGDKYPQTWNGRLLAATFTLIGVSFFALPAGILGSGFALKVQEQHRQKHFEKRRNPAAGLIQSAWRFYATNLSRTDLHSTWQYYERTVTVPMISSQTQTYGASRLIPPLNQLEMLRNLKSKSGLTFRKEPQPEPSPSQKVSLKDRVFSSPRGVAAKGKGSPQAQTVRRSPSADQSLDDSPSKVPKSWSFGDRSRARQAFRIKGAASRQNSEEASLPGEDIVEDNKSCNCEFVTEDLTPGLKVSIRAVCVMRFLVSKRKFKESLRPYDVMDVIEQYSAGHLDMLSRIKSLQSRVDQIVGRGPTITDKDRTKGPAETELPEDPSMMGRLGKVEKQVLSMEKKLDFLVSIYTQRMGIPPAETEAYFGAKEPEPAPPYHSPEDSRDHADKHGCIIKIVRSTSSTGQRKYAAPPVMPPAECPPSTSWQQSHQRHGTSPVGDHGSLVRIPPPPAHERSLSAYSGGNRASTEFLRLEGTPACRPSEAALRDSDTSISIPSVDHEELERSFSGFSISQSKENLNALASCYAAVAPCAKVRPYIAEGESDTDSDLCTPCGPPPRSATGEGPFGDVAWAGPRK
# Numbers stand for hits; . = inactive; / = no result given.
SMILES,KCNQ2 enhance,KCNQ2 inh,Kir21 conf inh,HEK293 Tl flux,others
Oc1ccc(Br)cc1-c1n[nH]c(=S)n1Cc1ccccc1,10.9,.,/,/,CHO-K1 ctr=.;KCNQ1 sel pot=28.4;KCNQ2 pot confirm=26.5;Kir21 spec=.
CCOc1ccccc1NC(=O)NC1(C(=O)N2CCN3CCCC3C2)CCCCC1 (stereo not given),21,.,.,.,CHO-K1 ctr=.;KCNQ1 sel pot=.;KCNQ2 pot confirm=.;Kir21 spec=.
O=C(NC1CC1)C1CCN(C2CCN(C(=O)/C=C/c3ccc(F)cc3)CC2)CC1,.,.,/,/,
Cc1cccc(/C=N/NC(=O)Cc2ccc(Cl)cc2)c1O,7.19,.,.,69.0%,CHO-K1 ctr=.;KCNQ1 sel pot=7.6;KCNQ2 pot confirm=2.5;Kir21 spec=.;KCNQ2 W236L MoA=.
COc1cc(C)c(Cl)cc1S(=O)(=O)NCc1ccco1,.,.,/,/,
O=C1c2cccnc2C(=O)N1Cc1ccc(F)cc1S(=O)(=O)NCc1ccco1,.,.,/,/,
COc1ccc(O[C@H]2C=C[C@@H](c3ccccc3)O[C@@H]2COC(=O)CC/C(C)=N/OC[C@@H](O)COCc2ccco2)cc1,/,.,/,/,
COc1cccc(NC(=O)c2c([N+](=O)[O-])cnn2C)c1,.,.,/,/,
CCCc1sc(N/N=C/c2ccccn2)nc1-c1ccc(F)cc1,5.8,.,.,.,CHO-K1 ctr=.;KCNQ1 sel pot=12;KCNQ2 pot confirm=.;Kir21 spec=.
CN(CCC#N)C(=O)CC(Cc1ccccc1)C1CCOC(C)(C)C1 (stereo not given),.,.,/,/,
N#CCCN(Cc1cccnc1)C(=S)NC(=O)C1CC1,/,.,/,/,
O=C(NNC(=O)c1ccc2[nH]c(=O)c(=O)[nH]c2c1)c1cccc(Br)c1,/,.,/,/,
Cc1cc(C(=O)N/N=C/c2c(C)nn(-c3ccccc3)c2C)c(C)o1,.,.,/,/,
Clc1ccc(CN2CCC(Cc3ccccc3)CC2)cc1,/,.,/,/,
Oc1c(Br)cc(Cl)cc1C=Nc1ccc(N2CCOCC2)cc1,11,.,.,.,CHO-K1 ctr=.;KCNQ1 sel pot=0.5;KCNQ2 pot confirm=7.7;Kir21 spec=.;KCNQ2 W236L MoA=.
CCOc1ccccc1/C=N/NC(=O)c1nnn(-c2nonc2N)c1CN1CCCCCC1,.,.,/,/,
CCCCCCCCCCOC(=O)Cn1c(COc2ccc(OC)cc2)[n+](C)c2ccccc21,.,.,.,.,
S=c1[nH]nc(-c2cccs2)n1/N=C/c1cn(-c2ccccc2)nc1-c1cccs1,6.9,.,.,.,CHO-K1 ctr=.;KCNQ1 sel pot=80;KCNQ2 pot confirm=.;Kir21 spec=.;KCNQ2 W236L MoA=.
O=C1C=CC(=O)N1CCNc1ncc(C(F)(F)F)cc1Cl,/,.,74%,.,
c1ccc(-c2csc3ncnc(N4CCc5ccccc5C4)c23)cc1,/,.,.,.,
CC(O)CNCCCOc1cccc(Oc2ccccc2)c1 (stereo not given),.,.,14.5%,.,
CN(C)S(=O)(=O)NCCNc1ccc(C(F)(F)F)cc1[N+](=O)[O-],.,.,/,/,
CCc1ccc(S(=O)(=O)/N=C2\C=C(Nc3cccc(C(=O)O)c3)C(=O)c3ccccc32)cc1,.,.,/,/,
CCCCNc1cc(C)nc(NCc2ccccc2)n1,/,.,15%,.,
CC(C)CNC(=O)c1nc(-c2ccccc2)n(-c2ccccc2)n1,/,.,/,/,
Cc1ccc2c(c1)N(CCCC(=O)NCCCN1CCCCC1)C(=O)CO2,.,.,/,/,
O=C(N/N=C/c1cccnc1)c1cc(Br)ccc1O,/,.,/,/,
COC(=O)Cc1cc(OC)c(OC)cc1S(=O)(=O)N(C)C,.,.,/,/,
C=CCOn1c(=O)c(-c2ccc(OCC)cc2)[n+]([O-])c2ccccc21,/,.,/,/,
